Laboratory results from the supplement of paper PMC11732987, “Enantioselective OTUD7B fragment discovery through chemoproteomics screening and high-throughput optimisation” (Communications Chemistry, 2025).

Tests used:
Test in all cases: log2 ratio of Biotin-Ahx-Ub-VS probe labelling (fragment/DMSO); higher = less target engagement (more negative = stronger competition), active = hit call of the paper (q ≤ 0.05, log2 ratio ≤ -1)
Conditions in all cases: compound concentration: 200 uM; treatment time: 3 h
OTUD6B = target: T1, OTUD6B (UniProt Q8N6M0)
T1 sequence (whole entry): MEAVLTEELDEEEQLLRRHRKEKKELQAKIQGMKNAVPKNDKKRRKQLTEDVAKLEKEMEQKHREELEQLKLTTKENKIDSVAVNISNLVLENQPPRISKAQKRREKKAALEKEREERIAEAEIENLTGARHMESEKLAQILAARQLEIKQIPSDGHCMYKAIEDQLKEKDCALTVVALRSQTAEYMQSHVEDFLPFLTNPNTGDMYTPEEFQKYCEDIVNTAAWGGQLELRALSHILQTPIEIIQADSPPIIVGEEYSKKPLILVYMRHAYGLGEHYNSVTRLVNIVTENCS
Outline: (§1)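 Each value is an average log2 ratio of fragment to vehicle, tested by unpaired t-test. The underlying Spectronaut label-free quantities were global-median-normalised, and only proteins with ≥2 unique peptides were included. Triplicate HEK293T lysate samples (495 µg) were exposed to fragment at 200 µM or vehicle for 3 h, then to Biotin-Ahx-Ub-VS at 0.5 µM final for 1 h, before NeutrAvidin enrichment of labelled DUBs, LysC and trypsin digestion, and diaPASEF LC-MS/MS.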

OTUD7B = target: T2, OTUD7B (UniProt Q6GQQ9)
T2 sequence (whole entry): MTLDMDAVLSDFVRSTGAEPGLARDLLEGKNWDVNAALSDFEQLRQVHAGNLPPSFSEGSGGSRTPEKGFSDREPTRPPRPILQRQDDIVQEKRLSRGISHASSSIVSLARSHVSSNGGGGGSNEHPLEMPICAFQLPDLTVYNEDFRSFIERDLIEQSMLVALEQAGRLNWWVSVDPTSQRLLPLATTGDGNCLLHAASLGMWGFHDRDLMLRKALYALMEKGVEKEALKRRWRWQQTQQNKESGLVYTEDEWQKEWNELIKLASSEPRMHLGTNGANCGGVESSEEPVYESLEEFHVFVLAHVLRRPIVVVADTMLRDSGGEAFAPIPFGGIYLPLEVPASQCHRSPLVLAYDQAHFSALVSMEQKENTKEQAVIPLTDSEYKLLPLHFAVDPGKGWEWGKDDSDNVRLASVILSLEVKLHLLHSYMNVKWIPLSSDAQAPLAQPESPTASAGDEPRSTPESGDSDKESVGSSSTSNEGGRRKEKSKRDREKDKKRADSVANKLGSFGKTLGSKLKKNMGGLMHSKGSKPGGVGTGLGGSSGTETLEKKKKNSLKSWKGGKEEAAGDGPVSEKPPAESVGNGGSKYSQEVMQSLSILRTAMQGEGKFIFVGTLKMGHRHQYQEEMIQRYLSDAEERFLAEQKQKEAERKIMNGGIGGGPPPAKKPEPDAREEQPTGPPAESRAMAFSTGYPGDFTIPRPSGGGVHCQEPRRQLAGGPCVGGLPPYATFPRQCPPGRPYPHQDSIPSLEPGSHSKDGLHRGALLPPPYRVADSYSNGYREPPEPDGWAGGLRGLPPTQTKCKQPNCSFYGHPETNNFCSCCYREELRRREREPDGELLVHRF
Outline: as §1

PRPF8 = PRPF8 (UniProt Q6P2Q9)
Outline: as §1

PSMD7 = target: T3, PSMD7 (UniProt P51665)
T3 sequence (whole entry): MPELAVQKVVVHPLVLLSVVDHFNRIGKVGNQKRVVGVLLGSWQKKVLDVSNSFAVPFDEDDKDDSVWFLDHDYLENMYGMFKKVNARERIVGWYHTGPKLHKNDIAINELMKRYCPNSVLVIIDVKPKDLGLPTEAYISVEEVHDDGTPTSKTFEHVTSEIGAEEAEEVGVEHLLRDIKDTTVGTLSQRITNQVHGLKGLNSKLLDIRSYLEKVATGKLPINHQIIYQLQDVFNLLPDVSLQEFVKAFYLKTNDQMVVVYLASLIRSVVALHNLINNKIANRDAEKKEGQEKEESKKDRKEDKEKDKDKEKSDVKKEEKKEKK
Outline: as §1

UCHL1 = UCHL1 (UniProt P09936)
Chain of UCHL1 (P09936 whole entry, looked up): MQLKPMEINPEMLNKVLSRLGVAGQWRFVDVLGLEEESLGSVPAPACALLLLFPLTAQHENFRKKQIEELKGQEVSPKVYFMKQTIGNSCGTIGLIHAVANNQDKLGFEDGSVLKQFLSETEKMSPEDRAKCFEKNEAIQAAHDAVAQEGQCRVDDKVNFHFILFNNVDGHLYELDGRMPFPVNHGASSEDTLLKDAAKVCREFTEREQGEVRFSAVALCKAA
Outline: as §1

UCHL3 = target: T4, UCHL3 (UniProt P15374)
T4 sequence (whole entry): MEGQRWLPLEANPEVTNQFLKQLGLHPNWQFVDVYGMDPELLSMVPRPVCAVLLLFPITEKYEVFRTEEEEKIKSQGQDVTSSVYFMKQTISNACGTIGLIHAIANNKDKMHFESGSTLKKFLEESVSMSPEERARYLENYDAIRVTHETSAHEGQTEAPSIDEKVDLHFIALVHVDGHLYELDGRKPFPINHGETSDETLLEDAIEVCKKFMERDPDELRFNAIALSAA
Outline: as §1

UCHL5 = target: T5, UCHL5 (UniProt Q9Y5K5)
T5 sequence (whole entry): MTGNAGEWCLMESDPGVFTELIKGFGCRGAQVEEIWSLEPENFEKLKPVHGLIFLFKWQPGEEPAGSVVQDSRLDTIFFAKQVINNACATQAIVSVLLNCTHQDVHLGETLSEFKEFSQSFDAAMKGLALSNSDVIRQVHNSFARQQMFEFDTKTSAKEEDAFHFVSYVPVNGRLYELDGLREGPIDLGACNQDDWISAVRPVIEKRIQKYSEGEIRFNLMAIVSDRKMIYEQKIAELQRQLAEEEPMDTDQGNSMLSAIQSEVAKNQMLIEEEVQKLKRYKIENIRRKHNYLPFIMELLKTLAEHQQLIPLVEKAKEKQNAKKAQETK
Outline: as §1

USP10 = USP10 (UniProt Q14694)
Chain of USP10 (Q14694 whole entry): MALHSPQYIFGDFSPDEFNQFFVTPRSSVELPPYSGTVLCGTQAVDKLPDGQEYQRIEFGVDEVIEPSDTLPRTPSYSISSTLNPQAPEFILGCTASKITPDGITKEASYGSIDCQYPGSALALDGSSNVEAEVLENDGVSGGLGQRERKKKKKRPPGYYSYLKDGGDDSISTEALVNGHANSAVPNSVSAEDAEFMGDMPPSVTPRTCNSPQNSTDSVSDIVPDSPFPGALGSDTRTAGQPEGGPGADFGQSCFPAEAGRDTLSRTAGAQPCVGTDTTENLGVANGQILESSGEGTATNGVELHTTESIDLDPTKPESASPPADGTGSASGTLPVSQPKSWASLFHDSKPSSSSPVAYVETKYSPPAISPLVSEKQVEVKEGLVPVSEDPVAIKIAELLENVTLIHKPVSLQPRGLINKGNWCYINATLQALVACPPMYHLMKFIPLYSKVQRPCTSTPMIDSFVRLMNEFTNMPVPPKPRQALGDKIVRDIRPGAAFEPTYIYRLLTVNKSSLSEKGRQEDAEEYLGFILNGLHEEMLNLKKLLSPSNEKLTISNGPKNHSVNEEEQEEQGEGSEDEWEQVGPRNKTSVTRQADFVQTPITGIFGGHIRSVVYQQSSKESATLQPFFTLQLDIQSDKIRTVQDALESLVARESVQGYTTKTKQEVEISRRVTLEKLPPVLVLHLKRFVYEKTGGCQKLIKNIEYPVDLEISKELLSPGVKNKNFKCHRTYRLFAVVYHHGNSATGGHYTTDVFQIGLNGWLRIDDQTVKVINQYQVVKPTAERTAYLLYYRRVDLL
Outline: as §1

USP15 = target: T6, USP15 (UniProt Q9Y4E8)
T6 sequence (whole entry): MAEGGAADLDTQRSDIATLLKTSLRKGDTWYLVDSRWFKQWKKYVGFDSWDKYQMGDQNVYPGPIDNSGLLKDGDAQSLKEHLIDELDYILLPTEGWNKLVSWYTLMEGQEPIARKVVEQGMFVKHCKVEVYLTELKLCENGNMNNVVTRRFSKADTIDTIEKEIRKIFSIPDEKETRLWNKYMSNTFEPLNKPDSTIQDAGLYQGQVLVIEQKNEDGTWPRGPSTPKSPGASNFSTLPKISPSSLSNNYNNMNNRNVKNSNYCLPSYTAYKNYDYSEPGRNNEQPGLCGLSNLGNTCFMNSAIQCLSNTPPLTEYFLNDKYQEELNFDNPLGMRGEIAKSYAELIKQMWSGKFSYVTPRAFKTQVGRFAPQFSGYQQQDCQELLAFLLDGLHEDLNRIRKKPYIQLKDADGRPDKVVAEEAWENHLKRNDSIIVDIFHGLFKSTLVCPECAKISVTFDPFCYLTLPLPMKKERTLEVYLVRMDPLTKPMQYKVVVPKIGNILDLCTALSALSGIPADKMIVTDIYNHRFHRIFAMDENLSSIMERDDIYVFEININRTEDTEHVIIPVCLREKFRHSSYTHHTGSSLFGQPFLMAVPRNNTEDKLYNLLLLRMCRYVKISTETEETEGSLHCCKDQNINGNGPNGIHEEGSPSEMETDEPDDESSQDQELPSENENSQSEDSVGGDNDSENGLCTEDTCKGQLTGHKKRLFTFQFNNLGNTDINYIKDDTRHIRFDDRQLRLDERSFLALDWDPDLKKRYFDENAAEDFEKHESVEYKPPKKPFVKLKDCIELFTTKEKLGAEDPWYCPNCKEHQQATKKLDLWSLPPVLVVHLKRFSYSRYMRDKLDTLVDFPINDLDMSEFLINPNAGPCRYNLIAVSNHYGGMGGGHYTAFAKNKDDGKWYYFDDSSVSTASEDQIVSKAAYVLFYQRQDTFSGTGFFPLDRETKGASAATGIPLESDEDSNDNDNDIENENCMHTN
Outline: as §1

USP16 = USP16 (UniProt Q9Y5T5)
Chain of USP16 (Q9Y5T5 whole entry, looked up): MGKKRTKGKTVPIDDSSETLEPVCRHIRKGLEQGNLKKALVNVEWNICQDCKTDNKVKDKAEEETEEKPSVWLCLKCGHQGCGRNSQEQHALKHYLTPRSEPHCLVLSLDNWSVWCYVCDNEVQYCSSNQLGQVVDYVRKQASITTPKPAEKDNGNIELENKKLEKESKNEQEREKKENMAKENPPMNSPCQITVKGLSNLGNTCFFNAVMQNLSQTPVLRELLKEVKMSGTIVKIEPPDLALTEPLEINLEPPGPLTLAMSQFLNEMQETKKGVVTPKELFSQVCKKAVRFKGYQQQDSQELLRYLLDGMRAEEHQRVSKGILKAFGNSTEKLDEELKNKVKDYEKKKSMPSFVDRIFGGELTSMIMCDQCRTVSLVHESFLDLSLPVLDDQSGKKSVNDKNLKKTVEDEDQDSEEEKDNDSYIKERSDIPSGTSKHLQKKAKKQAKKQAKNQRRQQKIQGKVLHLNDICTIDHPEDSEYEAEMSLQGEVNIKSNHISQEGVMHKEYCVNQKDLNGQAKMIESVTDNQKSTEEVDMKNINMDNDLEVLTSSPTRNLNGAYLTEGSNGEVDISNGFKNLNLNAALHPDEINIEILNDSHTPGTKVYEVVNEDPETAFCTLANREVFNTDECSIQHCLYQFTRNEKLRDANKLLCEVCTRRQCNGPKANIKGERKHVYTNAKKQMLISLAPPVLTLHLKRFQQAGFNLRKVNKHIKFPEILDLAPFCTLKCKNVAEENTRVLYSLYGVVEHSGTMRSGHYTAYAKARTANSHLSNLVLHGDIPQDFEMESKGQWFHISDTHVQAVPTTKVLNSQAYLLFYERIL
Outline: as §1

Measured: log2 ratio of Biotin-Ahx-Ub-VS probe labelling

N#Cc1ccc(CNC(=O)CCl)cc1
inactive: OTUD6B 0.025 | OTUD7B -0.865 | PRPF8 -0.187 | PSMD7 -0.28 | UCHL3 0.183 | UCHL5 -0.131 | USP10 -0.0787 | USP15 -0.145 | USP16 0.29
active: UCHL1 -1.19
